# Most compounds without a hit are left out; they make up all but 19% or so of the library.
# TDP1 cell CPT – qHTS for Inhibitors of human tyrosyl-DNA phosphodiesterase 1 (TDP1): qHTS in cells in presence of CPT. Potency, µM (titrated, usually from 46.2 µM), usual class: inhibitors. AID 686979, 2013. chicken DT40 Tdp1-/-;hTDP1 cells + 20 nM CPT, ATP luminescence, 48 h. hit rate 12% among 420,000; further: nearly all actives have a fitted effect of over 55% in size
#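 Cell growth measured by CellTiter-Glo luminescence after a minimum 48 h, 37 C compound exposure with 20 nM CPT in Tdp1-knockout DT40 cells stably expressing hTDP1, seeded 400/well; qHTS titration format.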
# HT1080 IDH1KD tx – qHTS for induction of synthetic lethality in tumor cells producing 2HG: qHTS for the HT-1080-IDH1KD cell line | hit rate 2% among 360,000 | HT-1080 IDH1 knockdown viability, ATP luminescence, 48 h | Potency, µM (top dose mostly 46.1 µM), actives largely listed as cytotoxic
#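 % activity derives from luminescence (CellTiter-Glo), normalised to DMSO and no-cell wells. HT-1080-IDH1KD cells, 750/well, had 48 h compound exposure at 37 °C.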
# IL-1B inflam inh – qHTS for Inhibitors of Inflammasome Signaling: IL-1-beta AlphaLISA Primary Screen; THP-1 LPS/ATP IL-1B secretion, AlphaLISA, 16 h; active compounds read low; activity change, % at 57.5 µM; hit rate 4.7% among 360,000; AID 743279, 2014; in the data active means activity change below about -50%; inconclusive means mostly about -30% to -49%
#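 Secreted IL-1B measured by AlphaLISA bead assay after 16 h compound exposure of THP-1 cells; compounds (final up to 57.5 uM) added 1 h before LPS (250 ng/mL) and ATP (1.25 mM) stimulation; lower signal means less secretion.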
# HT1080-NT tox – qHTS for induction of synthetic lethality in tumor cells producing 2HG: qHTS for the HT-1080-NT fibrosarcoma cell line. hit rate 1.6% among 360,000. HT-1080-NT fibrosarcoma viability, CellTiter-Glo ATP luminescence, 48 h. AID 686970, 2013. Potency, µM (top dose mostly 46.1 µM), most hits filed as cytotoxic;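 further: NT is the 2HG producing partner of a matched IDH1 knockdown line; nearly all actives have a fitted effect of over 55% in size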
#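 Toxicity toward the 2HG-producing NT line was scored as %Activity, normalised to DMSO and no-cell wells, from CellTiter-Glo luminescence after 48 hours' treatment.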
# TDP1 cell noCPT – qHTS for Inhibitors of human tyrosyl-DNA phosphodiesterase 1 (TDP1): qHTS in cells in absence of CPT | hit rate 15% among 420,000 | DT40 Tdp1-/- hTDP1 cells, no CPT, ATP luminescence, 48 h | Potency, µM (titrated, usually from 46.2 µM), most hits filed as inhibitors; further: nearly all actives have a fitted effect of over 55% in size
#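 Stably hTDP1-transfected Tdp1-null chicken DT40 cells were treated with library compounds minus camptothecin and grown for at least 48 hr at 37 °C, after which cellular ATP was quantified by luminescence.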
# Hits are given with their value; . = inactive; ? = inconclusive; / = no result shown; ! = a repeat was not active; [ ] = remark or other dose. Unless noted, the call rests on the fitted dose curve; in most records, active means well fitted curve in the direction sought with a large enough effect; inconclusive means small, poorly fitted or top-dose-only effect, or another doubt; inactive means no such curve, though single readings can be large; an effect the other way counts as inactive or inconclusive.
SMILES,TDP1 cell CPT,HT1080 IDH1KD tx,IL-1B inflam inh,HT1080-NT tox,TDP1 cell noCPT
O=C(NC1CCN(Cc2ccccc2Cl)CC1)c1ccccc1,.,.,.,.,?
CCCOc1ccccc1N/C(=N\S(=O)(=O)c1ccc(C)cc1)Nc1nc(C)cc(C)n1,?,.,.,.,15µM
NC(=O)CSc1nnc(-c2ccco2)n1-c1ccc(F)cc1,.,.,.,.,?
C(=C\c1nnc2c3ccccc3ncn12)/c1ccccc1,5.2µM,5.8µM,.,?,4.6µM
Cc1ccc(C(=O)Nc2nc(-c3ccc([N+](=O)[O-])cc3)cs2)o1,14.6µM,.,.,.,11.6µM
COc1cc(OC)c2c(-c3cccc(-c4ccc(CO)cc4)c3)cc(=O)oc2c1,1.3µM,0.52µM,.,?,0.58µM
CN1CCN(c2ncc3ncc(=O)n(-c4ccccc4)c3n2)CC1,.,/,/,/,.
Cc1ccc(N(CC(=O)NCc2ccc(F)cc2)C(=O)c2snc(C(N)=O)c2N)cc1C,.,.,.,.,.
CS(=O)(=O)Nc1cccc(NC(=O)c2ccc(-c3ccc(F)c(F)c3)c3ccoc23)c1,?,.,?,?,?
O=C(NCCS(=O)(=O)NCCc1ccccc1)c1ccccc1,.,.,.,.,.
COCCCn1cnc2c(c1=O)c1nc3ccccc3nc1n2-c1ccccc1,?,.,.,.,.
O=C(NCc1ccccc1)C(c1ccc(C(F)(F)F)cc1)n1c(=O)c(-c2ccccc2)nc2ccccc21 (configuration not stated),.,.,.,.,.
COc1ccc(-c2cc(C)no2)cc1S(=O)(=O)NC(C)C,.,/,/,/,.
COCCCNC(=O)CCc1c(C)c2cc3c(C)coc3cc2oc1=O,?,.,.,.,?
O=C(CSc1nc(=O)n(Cc2ccncc2)c2c1CCC2)Nc1ccccc1,.,/,/,/,.
CC1=NN(C(N)=S)C(=O)C1N=Nc1c(Cl)cc([N+](=O)[O-])cc1Cl (configuration not stated),?,.,.,.,16µM
COc1ccc(NC(=O)N2CC[C@@]3(CCCN(C(=O)c4ccncc4)C3)C2)cc1,.,/,/,/,.
Nc1c(C(=O)c2ccc(Br)cc2)oc2ccccc12,.,.,.,.,.
O=c1[nH]nc(-c2ccc(F)cc2)cc1-c1ccccc1,?,.,-72,.,.
COc1ccccc1OCC(=O)Nc1ccc(NC(=O)COc2ccccc2OC)cc1,.,.,.,.,.
Cn1nc(C(=O)NNC(=O)c2ccc(Cl)cc2)ccc1=O,.,.,.,.,.
CN(C)S(=O)(=O)c1ccc(C(=O)Nc2nc(-c3cccs3)cs2)cc1,21µM,.,.,.,?
CCN(CC)S(=O)(=O)c1ccc(/C(O)=C(\C#N)c2nc3ccccc3n2C)cc1,?,.,?,.,?
CNc1nc(N)c(C(=O)C23CC4CC(CC(C4)C2)C3)s1,.,?,.,.,.
O=C(NCc1ccccc1)C(C1CC1)n1c(=O)c(-c2ccco2)nc2ccccc21 (configuration not stated),13µM,.,.,.,16µM
SMILES,TDP1 cell CPT,HT1080 IDH1KD tx,IL-1B inflam inh,HT1080-NT tox,TDP1 cell noCPT
CCCn1nc(NC(=O)C2CCCO2)c2cc3cccc(C)c3nc21 (configuration not stated),.,.,.,.,15µM
C#CCOCCOCCOCCNc1nc(N2CCN(C(=O)CCCCCCCCCCNC(=O)[C@H](CCCCN)n3cc(CCO)nn3)CC2)nc(N2CCN(C(=O)CCCCCCCCCCNC(=O)[C@H](CCCCN)n3cc(CCCC(=O)O)nn3)CC2)n1,.,.,?,.,.
CCOC(=O)c1c(NC(=O)CC2SC(N)=NC2=O)sc(C)c1C (configuration not stated),23µM,.,.,.,.
Cc1ccc(C(=O)CC(=O)c2cc(Cl)ccc2O)cc1,6.5µM,?,.,?,4.6µM
COc1ccc(NS(=O)(=O)c2ccc(OC)c(N(C)S(=O)(=O)c3ccc(Cl)cc3)c2)cc1,10µM,?,-83,14µM,6.5µM
O=C(NC1CCc2ccccc21)c1cc(COc2cncc(Cl)c2)on1 (configuration not stated),9.2µM,.,-62,.,?
COCCNC(=O)CCCn1c(SCc2ccccc2Cl)nc2c(sc3ccccc32)c1=O,?,/,/,/,9.2µM
COc1ccc([C@H]2CC(=O)C=C(c3ccc(Cl)c(C(F)(F)F)c3)C2)cc1OC,?,.,-56,.,?
CC(=O)c1c(C)[nH]c(C(=O)N2CCN(S(=O)(=O)c3ccc(C)cc3C)CC2)c1C,?,.,.,.,18.4µM
COc1ccc(C(=O)O/N=C2\CCS(=O)(=O)c3sccc32)cc1,.,.,.,.,.
Cc1csc2nc(-c3ccc(NS(=O)(=O)c4cccc(F)c4)cc3)cn12,?,/,/,/,16.4µM
COCCCNC(=O)c1cc2c(-c3cccc(OC)c3)nn(C)c2s1,?,?,.,.,?
OC(COc1ccc(CN2CCCCO2)cc1)CN1CCCCC1 (configuration not stated),.,.,.,.,.
CC(=O)c1cc2c(cc1NS(=O)(=O)c1ccccc1F)OCO2,.,.,.,.,?
CCC1=Nc2cc(C(=O)NCc3ccco3)ccc2Sc2ccccc21,3.3µM,5.8µM,.,2.6µM,4.6µM
c1csc(C2Nc3ccccc3-c3nc4ccccc4n32)c1 (configuration not stated),16µM,.,?,.,?
CCOC(=O)c1ccc(NC(=O)c2ccc(=O)n(Cc3cccc(C)c3)c2)cc1,21µM,/,/,/,16µM

# Bioassay records deposited in PubChem BioAssay by National Center for Advancing Translational Sciences (NCATS).
